Only some compounds are listed: those with a hit (about 2.9% of all), similar ones and a draw of the others.
A549 viability – A549 cytotoxicity, counter-screen for Nrf2 inhibitors; A549 ARE-Fluc cells, CellTiter-Fluor viability, 18-24 h; Potency, µM (top dose mostly 46 µM), for inactives: top-dose activity change, negative = cytotoxicity, most hits filed as inhibitors; 390,000 compounds, 0.16% hits; note: % is set by controls: 0 for no effect and ±100 for the full control effect
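Cytotoxicity counterscreen: CellTiter-Fluor fluorescence was measured in A549 ARE_Fluc cells after 18-24 h of compound exposure in a concentration series. The subsequent BugLite luminescent read reports ARE-luciferase activity.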
ATXN viability – viability counter-screen for ATXN expression inhibitors | S2 cells (HEK-293 line with an ATXN2-luciferase reporter) viability, CellTiter-Fluor protease fluorescence, 24 h | Potency, µM (series often up to 56.7 µM), usual class: cytotoxic | 400,000 compounds, 0.49% hits | AID 651635; note: nearly all actives have a fitted effect of over 40% in size
Nrf2 ARE act – Nrf2 pathway activation | 410,000 compounds, 0.31% hits | Potency, µM (top dose mostly 46.1 µM), for inactives: at the highest dose activation, most hits filed as activators | AREc32 ARE-luciferase reporter (MCF7-derived line), luminescence, 24 h; note: % of control where 0% means no effect; nearly all actives have a fitted effect of over 65% in size
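Luciferase luminescence (Steady-Glo, 30 min at room temperature) served as the read-out of ARE activation in AREc32 cells treated with compounds for 24 hr at 37 deg C.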
ATXN2 expr inh – reduces ATXN2 reporter expression in HEK-293 cells; HEK-293 ATXN2-luciferase reporter, luminescence, 24 h; Potency, µM (titrated, usually from 57 µM), without a hit: top-dose activity change, negative = inhibition, usual class: inhibitors; 360,000 compounds, 0.72% hits; AID 1745845; note: % is set by controls: 0 for no effect and ±100 for the full control effect; nearly all actives have a fitted effect of over 55% in size
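qHTS (up to 57 uM final) was run with 24 h compound exposure of reporter cells at 37 °C. Each well was multiplexed: SteadyGlo luminescence measured ATXN2-luciferase expression after a fluorogenic Gly-Phe-AFC viability readout (25 uM final).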
Nrf2 block – inhibitors of Nrf2 signaling. AID 504444. A549 ARE-Fluc reporter, luciferase luminescence, 18-24 h. 360,000 compounds, 2.1% hits. Potency, µM (titrated, usually from 46 µM), without a hit: top-dose activity change, negative = inhibition, actives largely listed as inhibitors; note: % is set by controls: 0 for no effect and ±100 for the full control effect; nearly all actives have a fitted effect of over 60% in size
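Concentration-response testing used A549 ARE_Fluc cells at 5000 cells/well. Following an 18-24 h compound incubation, viability was read by fluorescence (Ex 405/Em 525) and luciferase output by luminescence.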
Starred values were filed as active, the others as inactive; i = inactive; ? = inconclusive; . = not tested or not shown; [ ] = another dose, or the depositor's remark. Calls come from the whole dose curve; as a rule, active = well fitted curve in the direction sought with a large enough effect; inconclusive = small, poorly fitted or top-dose-only effect, or another doubt; inactive = no such curve, though single readings can be large; an effect the other way counts as inactive or inconclusive. Potency is the fitted concentration of half-maximal effect.

SMILES	A549 viability	ATXN viability	Nrf2 ARE act	ATXN2 expr inh	Nrf2 block
O=C(Nc1ccc(N2CCN(C(=O)c3ccc(Cl)cc3)CC2)cc1)c1ccc([N+](=O)[O-])o1	?	?	6.3µM*	-8%[11.3 µM]	21µM*
Oc1c(N=NC(=S)Nc2ccccc2F)c2ccccc2n1Cc1cccc(Cl)c1	?	i	0%	-10%[11.3 µM]	?
CCCCn1c(N)c(N(CC)C(=O)c2ccco2)c(=O)[nH]c1=O	-6%	?	0%	.	-6%
COC(=O)c1ccc(Cn2cnc3c(cnn3-c3ccc(C)c(C)c3)c2=O)o1	-15%	?	0%	-19%	23µM*
Cc1oc(C(C)(C)C)cc1C(=O)NCc1ccc2c(c1)OCO2	-12%	i	-1%	-14%	?
O=C(CCN1C(=O)/C(=C/c2ccccc2Cl)SC1=S)Nc1ccccn1	4%	i	4%	.	16%
COc1ccccc1/C=C/C(=O)Nc1ccc(N2CCOCC2)cc1	-23%	i	0%	-18%	12µM*
O=C(Nc1sc2c(c1C(=O)NCC1CCCO1)CCCC2)c1cccs1 (stereo unspecified)	-14%	i	5%	3%	21µM*
COc1ccc(Cl)cc1NC(=O)c1sc2nc(C)nc(N3CCOCC3)c2c1C	-19%	i	0%	-4%	21µM*
CCN(CC)CCCCNc1ncc2cc(-c3cc(OC)cc(OC)c3)c(NC(=O)NC(C)(C)C)nc2n1	?	8.9µM*	-1%	?	?
CCCN(CCC)CCCNC(=O)c1ccc2c(Cl)c3c(nc2c1)CCC3	-1%	i	3%	-30%	1%
CC(C)(C)c1ccc(Oc2ccc(N)cn2)cc1	-4%	i	-1%	9.5µM*	18µM*
COc1cc(CCC(=O)O)on1	-6%	i	0%	.	-12%
COc1cc(-c2nc3ccc(C)cn3c2Nc2ccc3c(c2)OCCO3)ccc1O	-11%	?	23%	13%	2%
Cc1nc2c(=O)n(C)c(=O)n(C)c2nc1Cl	?	30µM*	?	?	18µM*
Cc1ccc2nc(/N=C(\N)NC(=O)NC3CCCCC3)nc(C)c2c1	23µM*	28µM*	5%	?	8.2µM*
COc1ccc(Nc2c3c(nc4ccccc24)CCC3)cc1	?	i	5%	?	?
COc1ccc(NC(=O)c2cc3c(=O)n(Cc4ccco4)ccc3nc2C)cc1	7%	.	16%	.	-18%
COc1ccc(CCC(=O)Nc2c(-c3ccc(N(C)C)cc3)[nH][nH]c2=O)cc1	.	?	?	20µM*	.
Cc1nc(NC(=O)C(C)(C)C)sc1-c1nc(N)sc1-n1cc(-c2ccccc2)nn1	.	i	4%	5%	.
O=S(=O)(c1ccc(-c2csc(-c3cccnc3)n2)cc1)N1CCCCC1	-15%	?	0%	-36%	21µM*
CCOC(=O)COc1ccc2nsnc2c1	-1%	i	0%	-16%	.
Cc1ccc(-c2cc(C(=O)Nc3cccnc3)c3ccccc3n2)s1	-16%	i	2%	8%	4%
O=C(c1ccc(NS(=O)(=O)c2cccc(F)c2)cc1)N1CCCC1	1%	i	-1%	-8%	-6%
O=C(/C=C/c1ccc([N+](=O)[O-])cc1)Nc1cccc(S(=O)(=O)NC2=NCCCCC2)c1	-19%	?	4%	-12%	18µM*
SMILES	A549 viability	ATXN viability	Nrf2 ARE act	ATXN2 expr inh	Nrf2 block
O=C(COC(=O)CN1C(=O)c2ccccc2C1=O)NC1CCCC1	-3%	i	-1%	9%	-3%
Cc1ccc(N2CCN(S(=O)(=O)c3ccc(Cl)s3)CC2C)cc1 (stereo unspecified)	-4%	i	0%	-18%	13µM*
COc1ccc(-c2sc3ccc(N4CCOCC4)cc3c2C#CCO)cc1	-9%	?	-3%	28µM*	16µM*
COc1cccc(Cn2cnc3c(NS(=O)(=O)c4cccc(Cl)c4Cl)c(C)c(C)cc32)c1	-13%	i	0%	?	?
CC1=NS(=O)(=O)c2cc(Cl)ccc2N1	-1%	i	-1%	0%	11%
Cc1ccc(C(=O)OCC(=O)NCCN2C(=O)CSC2=O)cc1[N+](=O)[O-]	2%	i	-1%	-7%	?
CCCc1cnc2c(c1SCC(=O)NCc1ccc(C)cc1)c(=O)n(C)c(=O)n2C	0%	i	0%	-2%	.
Cc1ccc(C)c(N2CCN(CCCNC(=O)Cn3cccc3C(=O)c3ccccc3)CC2)c1	-17%	17µM*	0%	?	-9%
O=C(c1ccccc1Br)N1CCN(c2ccc([N+](=O)[O-])c(N3CCOCC3)c2)CC1	-18%	?	0%	-5%	-12%

Source: PubChem (National Center for Advancing Translational Sciences (NCATS))
